# LASV entry inh: qHTS for Inhibitors of binding or entry into cells for Lassa Virus; Lassa virus pseudotype entry inhibition, cell reporter; Potency, µM (series often up to 37.9 µM), for the others: top-dose activity change, negative = inhibition, hits mostly inhibitors; hit rate 1.2% among 300,000; AID 540256, 2011; calls by dose curve; tested in HEK293 cells; further: potency means the concentration at half of the fitted maximal effect; nearly all actives have a fitted effect of over 50% in size
# HCMV inh: qHTS Assay for inhibitors of the human cytomegalovirus (HCMV); HFF cells, HCMV-luciferase reporter, 72 h; active compounds read low; activity change, negative = inhibition, % at 57.5 µM; hit rate 4.5% among 410,000; in the data active means activity change below about -60%; inconclusive means no clear call, values can overlap the other calls; inactive means above about -39%
#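 Two-dose cell screen: HFF monolayers treated with compounds and infected with luciferase-expressing HCMV at 1 PFU/cell, 72 h at 37C, then lysed for luciferase measurement.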
# Marburg entry inh: qHTS for inhibitors of binding or entry into cells for Marburg Virus | Potency, µM (doses to about 37.8 µM), for inactives: at the top dose activity change, negative = inhibition, usual class: inhibitors | hit rate 1.8% among 300,000 | Marburg virus pseudotyped entry inhibition, cell reporter; calls by dose curve; tested in HEK293 cells; further: potency means the concentration at half of the fitted maximal effect
# FMDV antiviral: High Throughput Screening for Foot and Mouth Disease Virus Antivirals; FMDV antiviral cell-based qHTS; Potency, µM (doses to about 57.9 µM), inactives show at the top dose activity change, negative = inhibition, actives largely listed as inhibitors; hit rate 1.2% among 410,000; AID 1159524, 2015; calls by dose curve; tested in HEK293T cells; further: read-out not given here; potency means the concentration at half of the fitted maximal effect; nearly all actives have a fitted effect of over 45% in size
# HCV inhibitor: qHTS Assay for Inhibitors of Hepatitis C Virus (HCV); Huh7.5.1 HCVcc-Cre infection, luciferase reporter, 44 h; Potency, µM (doses to about 41.8 µM), without a hit: at the top dose activity change, negative = inhibition, usual class: inhibitors; hit rate 3.4% among 340,000; active means well fitted inhibition curve with a large enough effect; inconclusive means small, poorly fitted or top-dose-only effect, or another doubt; inactive means no such curve, though single readings can be large or run the other way; further: potency means the concentration at half of the fitted maximal effect
#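 Cells (1,000/well) were plated 4 h before compound, then infected with HCVcc-Cre virus (~0.5 moi). After 44 h further culture, infection was read as luciferase luminescence following a 15 min substrate incubation at room temperature.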
# * marks the source's active call; other numbers are inactive results; ? = inconclusive; / = no result given; + = active, no number; [ ] = dose if it differs, or a comment. Sampled rows, rich in hits. Any-hit rate of the full collection: about 7.9%. On the % scale 0 is the no-effect control and ±100 the full control effect.
SMILES,LASV entry inh,HCMV inh,Marburg entry inh,FMDV antiviral,HCV inhibitor
CCCCCn1nc2ccccc2c1OC,/,-15,/,/,/
O=C(Nc1nc(-c2ccccn2)cs1)c1ccc(-c2ccccc2F)o1,/,-70*,/,12%,?
Cc1cccc(-n2cc(-c3ccccc3)c3c(N4CCOCC4)ncnc32)c1,?,-18,?,?,3.2µM*
CCOc1ccc(NC(=O)[C@H](Cc2ccccc2)N2Cc3ccccc3C2=O)cc1,1%[46.1 µM],7,-13%[46.1 µM],-1%,/
COC(=O)N[C@@H](c1cccc(F)c1)[C@]1(C(=O)OC)CCCC1=O,/,/,3%[14.2 µM],/,/
CN(c1ccc2c(-c3ccccn3)noc2n1)c1ccc(F)cc1F,/,120,/,/,/
Cc1ccc(/C=C/C(=O)Nc2ccc([N+](=O)[O-])cc2)o1,-8%,16,18%,-2%,-24%
COc1cc(CN2CCN(c3cccc(Cl)c3)CC2)cc(OC)c1OC,-29%,29,-19%,-24%,-5%
CCCc1nnc(SCc2cc(=O)c3c(C)cc(C)cc3[nH]2)n1C,10%[46.1 µM],2,/,9%,/
COc1cc(=O)n2c(c1C(=O)NCc1ccco1)CCN(C(=O)c1ccc(C)c(C)c1)CC2,/,/,/,-11%,/
COc1ccc(OCCN2CCN(C(=O)c3ccc(OC)c(OC)c3)CC2)cc1,?,-14,?,?,8.9µM*
COc1cc(-c2nc(C)cnc2C)cc2c1OCCN(C(=O)Cc1cc(OC)c(OC)c(OC)c1)C2,/,/,/,-5%,/
CCN(CC)c1nc(-c2ccc(C(C)(C)C)cc2)nc2ccccc12,13µM*,-15,/,?,/
O=C(Nc1ccc(S(=O)(=O)N2CCCCC2)cc1)C1CCCN(C(=O)c2ccc(Cl)cc2)C1 (configuration not stated),0.29µM*,-65*,?,?,-23%
CN(c1ccc(F)cc1)S(=O)(=O)c1ccc(Cl)c(C(=O)Nc2ccncc2)c1,1%,-65*,-19%,20µM*,?
COc1ccc(Cl)cc1NC(=O)CSc1nc2c([nH]c3ccccc32)c(=O)n1-c1ccccc1,?,35,/,-25%,/
CC(=O)Nc1ccc(NC(=O)C(C)N2CCN(S(=O)(=O)c3ccc(C)cc3)CC2)cc1 (configuration not stated),?,-3,?,-6%,13%
CCN1CCN(CCCN(Cc2ccco2)C(=S)Nc2ccc(C)c(Cl)c2)CC1,?,69,?,-3%,8.9µM*
CCOc1ccc(NC(=O)CC2C(=O)N(CC)C(=S)N2NC(=O)c2ccncc2)cc1 (configuration not stated),9%,3,-13%,-8%,-13%
COc1ccc(OC)c(N(CCN2C(=O)c3ccccc3C2=O)C(=O)CCl)c1,/,-98*,/,?,/
COc1ccccc1-c1noc(-c2ccco2)n1,?,0,?,36%,2%
Cc1ccc(NC(=O)COc2ccccc2C#N)cc1S(=O)(=O)N1CCCCCC1,/,-40,/,?,10µM*
O=C(Nc1ccc([N+](=O)[O-])cc1)Nc1ccc(Cl)cc1F,?,-99*,?,-29%,3%
CCN(CC(=O)NC1CCS(=O)(=O)C1)S(=O)(=O)c1c(C)c(C)cc(C)c1C (configuration not stated),6%,-14,2%,-1%,-5%[8.37 µM]
Cc1cc2nc(-c3cccc(NC(=O)COc4ccc(C(C)C)cc4)c3)oc2cc1C,46%[46.1 µM],89,?,45%,/
SMILES,LASV entry inh,HCMV inh,Marburg entry inh,FMDV antiviral,HCV inhibitor
O=C(NC(=S)NNC(=O)c1cccs1)c1ccco1,-12%,59,16%,11%,?
Nc1ncnc2nn(C3OC(CO)C(O)C3O)nc12 (configuration not stated),/,-14,/,-24%,/
CN(C)S(=O)(=O)c1cc(NC(=O)CN2CCN(c3ccccc3)CC2)ccc1Cl,3.5µM*,-24,?,-28%,3%
CC(C)Nc1nc(Nc2ccc(Cl)cc2F)c2sccc2n1,/,?,/,0%,/
O=c1sc2ccccc2n1COc1ccc(Cl)cc1,5%,-23,20%,15%,-19%
CCN(CC(=O)Nc1ccc(NC(C)=O)cc1)C(=O)c1ccc(N2C(=O)c3ccccc3C2=O)cc1,/,0,/,8%,9%
CCN(c1ccc(Cl)cc1)S(=O)(=O)c1nnc(NC(=O)C2CCCCC2)s1,4%[46.1 µM],-64*,/,-18%,/
CCCCCc1c(-c2ccc(OC)cc2)ncn1CCc1ccccc1OC,/,-94*,/,22µM*,/
O=C(/C=C/c1ccc(S(=O)(=O)N2CCOCC2)cc1)N1CCN(c2ccccc2)CC1,/,?,/,32µM*,2µM*
COc1cc2c(cc1OC)CN(C(=O)c1cc(COc3ccccc3SC)on1)CC2,/,-35,/,?,/
Cc1ccc(S(=O)(=O)N2CCC(=O)N(C(COCc3ccc(C(F)(F)F)cc3)C(C)C)CC2)cc1 (configuration not stated),13µM*,/,?,?,0%[8.37 µM]
COc1ccc(-c2csc(NC(=O)C3CC(=O)N(Cc4ccccc4)C3)n2)cc1OC (configuration not stated),-18%,12,?,32µM*,?
COc1ccc(OC)c(NC(=O)c2cc(-c3cc(C)cc(C)c3O)n[nH]2)c1,-19%,-68*,?,2%,4µM*
CN1CCN(Cc2cc(COCc3ccccc3)c3cccnc3c2O)CC1,?,?,6.3µM*,-19%,3.2µM*
O=C(CNc1cc(S(=O)(=O)N2CCCC2)ccc1OCC(F)(F)F)Nc1cccc(C(F)(F)F)c1,?,-69*,?,?,11µM*
c1ccc(Nc2nc(Nc3ccccc3)nc(N3CCNCC3)n2)cc1,-18%[46.1 µM],29,6.3µM*,-8%,-26%
Nc1[nH]c(C(=O)c2ccccc2)c(-c2ccc(Cl)c(Cl)c2)c1C(=O)NCCc1c[nH]c2ccccc12,/,28,/,/,/
COc1ccccc1OC1=NS(=O)(=O)c2ccccc21,11%,34,6%,40µM*,22%
CCN(Cc1ccncc1)Cc1ccc2c(c1)CN(C(=O)c1cccc3c(C)c(C)[nH]c13)CCO2,/,/,/,5%,/
O=C(Nc1cccc(-c2nc3ccccc3[nH]2)c1)c1cccc(NC(=O)c2ccco2)c1,?,-102*,13µM*,32µM*,3.5µM*
CN1CCCC1CN1CCCC1 (configuration not stated),/,/,/,-11%,/
CCOc1ccc(-c2csc(/C(C#N)=C\c3ccc(O)c([N+](=O)[O-])c3)n2)cc1,?,-30,?,22µM*,?
CSc1ccccc1OCc1cc(C(=O)N2CCc3c(Cl)cccc3C2)no1,-30%[46.1 µM],?,?,-24%,13µM*
O=C(Nc1ccccn1)c1cc2ccccc2o1,4.6µM*,-4,?,/,-10%
Cc1ccc(-c2cc(-c3ccccc3)cc(-c3ccccc3)[n+]2-c2ccccc2C(=O)O)cc1,/,-67*,/,?,?
N#CC(=C=[N-])c1nc2ccccc2nc1-[n+]1cccc(NC(=O)c2cccs2)c1,/,-24,/,-11%,-27%
CC(=CC[Si](C)(C)C)CCC=O,?,/,-25%[14.2 µM],/,/

# Compound activity from PubChem.
